Source: PubChem BioAssay (Tox21)
Records with an inconclusive call do not appear. A call without a number means that no potency is given here. Calls of active or inactive are those of the source. Calls come from the whole dose curve; as a rule, active = well fitted activation curve with a large enough effect in the repeat runs; inconclusive = weak or mixed curves; inactive = flat fitted curve, though single readings scatter.

test: A CellTox Green Cytotoxicity Assay to monitor cytotoxicity in HepG2 cells - 40 hour (AID 1224879); settings: CellTox Green fluorescence; series mostly up to 76.8 µM; note: nearly all actives have a fitted effect of over 40% in size
From the text: National Center for Advancing Translational Sciences [NCATS]
NIH Chemical Genomics Center [NCGC]
U.S. Environmental Protection Agency [EPA]
National Institutes of Environmental Health Sciences [NIEHS]
National Toxicology Program [NTP]
Cell-based models are critical for drug discovery. Determining the natural cytotoxic effects resulting from test compounds is an essential research activity. A CellTox Green Cytotoxicity Assay to monitor cytotoxicity in real time of continues cell culture during 40 hours of the compound treatment was used to screen Tox21 10K library compounds in HepG2 cells. CellTox Green Cytotoxicity Assay is a nonlytic, homogeneous, biofluorescent method to measure cytotoxicity in cell culture after experimental manipulation. The assay system uses a proprietary asymmetric cyanine dye that is excluded from viable cells but preferentially stains the dead cell's DNA. […] Viable cells produce no appreciable increases in fluorescence. Therefore, the fluorescence signal produced by the binding interaction with dead cell DNA is proportional to cytotoxicity.
The mixture of HepG2 cell suspension and reagents were dispensed at 600cells/6 ul/well in 1536-well tissue culture treated black solid bottom plates using a Multidrop dispenser. After the assay plates were incubated at a 37 C/5% CO2 incubator for 5 hours, 23 nL of compounds dissolved in DMSO, positive and negative controls was transferred to the assay plate by a pintool work station. The plates were incubated at 37 C for 40 hours. The fluorescence intensity were measured at 0h, 8h, 16h, 24h, 32h and 40h time points using ViewLux plate reader during compound treatment.
Potency is the fitted concentration of half-maximal effect.

Compound | cytotoxicity increase | Potency
N[C@@H](COP(=O)(O)O)C(=O)O | -0.277% [at 15.8 µM] (inactive) | 
CC(C)(C)c1nnc(NS(=O)(=O)c2ccc(N)cc2)s1 |  | inactive
CC(=O)NCCCCCC(=O)O |  | inactive
CN(C)c1ccc(C=O)cc1 |  | inactive
COc1cc2c(cc1OC)[C@@H]1CC(=O)[C@@H](CC(C)C)CN1CC2 |  | inactive
O=C(CCNNC(=O)c1ccncc1)NCc1ccccc1 |  | inactive
O=S(=O)(O)CCN1CCN(CCO)CC1 |  | inactive
NCCN1CCOCC1 |  | inactive
C=C(C)C(=O)OCCNC(C)(C)C |  | inactive
Cc1ccc2c(c1)OCC(=O)CO2 |  | inactive
Cc1cccc(OCC(O)CNC(C)(C)C)c1C (stereo not given) |  | inactive
NNc1nnc(NN)c2ccccc12 |  | inactive
COc1ccc(C2CNC(=O)C2)cc1OC1CCCC1 (stereo not given) |  | inactive
O=S(=O)(O)c1cc(O)c2ccc(Nc3ccccc3)cc2c1 |  | inactive
C=CCCCCCCCCCCCC |  | inactive
CCCCCOC(=O)CCC |  | inactive
O=C(OCC(COC(=O)c1cccnc1)(COC(=O)c1cccnc1)COC(=O)c1cccnc1)c1cccnc1 |  | inactive
O=C(OCc1ccccc1)C(=O)OCc1ccccc1 |  | inactive
C#CC(C)N(C)C(=O)Nc1ccc(Cl)cc1 (stereo not given) |  | inactive
C=COCCOCCOCCOC=C |  | inactive

Compound | cytotoxicity increase | Potency
COc1ccc2c(c1)C(=O)N(CCc1ccc(S(=O)(=O)NC(=O)NC3CCCCC3)cc1)C(=O)C2(C)C |  | inactive
CC(CC=O)CCCC(C)(C)O (stereo not given) |  | inactive
CC(C)c1ccc2cc(C(C)C)ccc2c1 |  | inactive
CCC(C)NC(N)=O (stereo not given) |  | inactive
O=C(NCCN1CCOCC1)c1ccc(Cl)cc1 |  | inactive
CCN(CC)CC(=O)Nc1c(C)cccc1C |  | inactive
COc1ccc(-c2cc(=O)c3c(O)cc(O[C@@H]4O[C@H](CO[C@@H]5O[C@@H](C)[C@H](O)[C@@H](O)[C@H]5O)[C@@H](O)[C@H](O)[C@H]4O)cc3o2)cc1O |  | inactive
CC1(C)S[C@@H]2[C@H](N=CN3CCCCCC3)C(=O)N2[C@H]1C(=O)O |  | inactive
CC(=O)c1sc(C)nc1C |  | inactive
CCOC(=O)/C=C/c1ccccc1 |  | inactive
CCC(C=O)CC |  | inactive
C=C(C)C(=O)OCCOP(=O)(O)OCCOC(=O)C(=C)C |  | inactive
CCOC(=O)c1ncn2c1CN(C)C(=O)c1cc(F)ccc1-2 |  | inactive
ClCCCl |  | inactive
COC(=O)c1ccccc1C(=O)c1ccc(OCCN2CCCCC2)cc1 |  | inactive
Cc1ccccc1C(=O)Nc1ccc(C(=O)N2CCCC(N(C)C)c3ccccc32)cc1 (stereo not given) |  | 6.74 µM (active)
CC(=O)Nc1cccc(C)c1 |  | inactive
COc1cc(C(=S)N2CCOCC2)cc(OC)c1OC |  | inactive
OCCN(CCO)c1cccc(Cl)c1 |  | inactive
CC(C)=O |  | inactive
